Measured values as given in ChEMBL document CHEMBL1961873, “Compounds: GSK PKIS; Assays: Nanosyn kinase panel” (2012).
“And” between values parts separate entries of the source, which are not always exact repeats. Equal values may be shown once.

Columns and labels:
[1] = biological target: Serine/threonine-protein kinase pim-2 (Homo sapiens) (UniProt Q9P1W9); conditions: at 1 µM;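 note: each value is a mean of the inhibition measurements against the kinase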
[2] = biological target: Serine/threonine-protein kinase pim-3 (Homo sapiens) (UniProt Q86V86); conditions: at 0.1 µM
[3] = biological target: Serine/threonine-protein kinase pim-3 (Homo sapiens) (UniProt Q86V86); conditions: at 1 µM
[4] = biological target: T1, MAP kinase-activated protein kinase 5 (Homo sapiens) (UniProt Q8IW41); conditions: at 0.1 µM
T1 sequence (whole entry): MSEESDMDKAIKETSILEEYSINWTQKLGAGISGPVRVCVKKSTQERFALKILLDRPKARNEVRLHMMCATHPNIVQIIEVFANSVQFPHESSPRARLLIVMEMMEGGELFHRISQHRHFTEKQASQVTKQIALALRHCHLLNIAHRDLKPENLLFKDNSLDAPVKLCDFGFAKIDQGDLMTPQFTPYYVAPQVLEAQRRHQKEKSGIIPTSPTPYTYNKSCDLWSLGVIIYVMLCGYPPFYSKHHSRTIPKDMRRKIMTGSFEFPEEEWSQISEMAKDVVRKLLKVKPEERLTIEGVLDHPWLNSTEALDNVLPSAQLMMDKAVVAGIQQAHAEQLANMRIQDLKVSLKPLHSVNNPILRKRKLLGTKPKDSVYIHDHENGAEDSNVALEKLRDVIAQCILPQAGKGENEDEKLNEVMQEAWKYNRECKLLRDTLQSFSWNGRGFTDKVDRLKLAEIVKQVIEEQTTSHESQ

[5] = biological target: T1, MAP kinase-activated protein kinase 5 (Homo sapiens); conditions: at 1 µM
[6] = biological target: Serine/threonine-protein kinase SIK1 (Homo sapiens) (UniProt P57059); conditions: at 0.1 µM
[7] = biological target: Serine/threonine-protein kinase SIK1 (Homo sapiens) (UniProt P57059); conditions: at 1 µM
[8] = biological target: Serine/threonine-protein kinase SIK2 (Homo sapiens) (UniProt Q9H0K1); conditions: at 0.1 µM
[9] = biological target: Serine/threonine-protein kinase SIK2 (Homo sapiens) (UniProt Q9H0K1); conditions: at 1 µM
[10] = biological target: T2, Serine/threonine-protein kinase TBK1 (Homo sapiens) (UniProt Q9UHD2); conditions: at 0.1 µM
T2 sequence (whole entry): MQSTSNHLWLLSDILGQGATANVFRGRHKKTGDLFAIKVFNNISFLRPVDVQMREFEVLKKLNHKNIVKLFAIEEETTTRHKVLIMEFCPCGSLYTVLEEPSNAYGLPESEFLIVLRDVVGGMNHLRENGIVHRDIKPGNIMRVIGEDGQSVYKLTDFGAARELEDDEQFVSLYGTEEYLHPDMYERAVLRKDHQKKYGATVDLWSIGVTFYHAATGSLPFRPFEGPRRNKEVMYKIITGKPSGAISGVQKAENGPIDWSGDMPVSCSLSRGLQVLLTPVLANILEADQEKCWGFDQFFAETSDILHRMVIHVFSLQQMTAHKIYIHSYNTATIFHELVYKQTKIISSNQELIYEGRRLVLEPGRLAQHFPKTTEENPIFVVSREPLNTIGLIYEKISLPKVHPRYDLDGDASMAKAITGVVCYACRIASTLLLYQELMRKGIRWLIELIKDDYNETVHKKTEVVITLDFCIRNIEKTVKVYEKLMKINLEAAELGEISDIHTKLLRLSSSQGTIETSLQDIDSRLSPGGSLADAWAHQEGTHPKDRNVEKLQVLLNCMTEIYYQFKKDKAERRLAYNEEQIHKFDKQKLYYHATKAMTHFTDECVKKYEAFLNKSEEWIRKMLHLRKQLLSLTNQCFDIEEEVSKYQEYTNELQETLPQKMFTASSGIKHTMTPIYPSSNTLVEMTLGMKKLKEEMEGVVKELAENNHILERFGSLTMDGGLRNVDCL

[11] = biological target: T2, Serine/threonine-protein kinase TBK1 (Homo sapiens); conditions: at 1 µM
[12] = biological target: T3, Testis-specific serine/threonine-protein kinase 1 (Homo sapiens) (UniProt Q9BXA7); conditions: at 0.1 µM
T3 sequence (whole entry): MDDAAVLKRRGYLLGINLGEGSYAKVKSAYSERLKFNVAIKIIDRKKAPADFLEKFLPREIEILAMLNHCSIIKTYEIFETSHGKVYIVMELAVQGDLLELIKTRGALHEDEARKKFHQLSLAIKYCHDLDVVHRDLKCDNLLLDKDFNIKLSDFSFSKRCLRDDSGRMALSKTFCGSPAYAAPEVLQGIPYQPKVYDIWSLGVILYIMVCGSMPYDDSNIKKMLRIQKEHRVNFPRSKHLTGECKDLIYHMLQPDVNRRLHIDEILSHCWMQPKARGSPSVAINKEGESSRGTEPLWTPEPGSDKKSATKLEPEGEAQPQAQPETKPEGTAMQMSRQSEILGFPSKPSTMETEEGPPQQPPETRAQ

[13] = biological target: T3, Testis-specific serine/threonine-protein kinase 1 (Homo sapiens); conditions: at 1 µM
[14] = biological target: T4, Testis-specific serine/threonine-protein kinase 2 (Homo sapiens) (UniProt Q96PF2); conditions: at 0.1 µM
T4 sequence (whole entry): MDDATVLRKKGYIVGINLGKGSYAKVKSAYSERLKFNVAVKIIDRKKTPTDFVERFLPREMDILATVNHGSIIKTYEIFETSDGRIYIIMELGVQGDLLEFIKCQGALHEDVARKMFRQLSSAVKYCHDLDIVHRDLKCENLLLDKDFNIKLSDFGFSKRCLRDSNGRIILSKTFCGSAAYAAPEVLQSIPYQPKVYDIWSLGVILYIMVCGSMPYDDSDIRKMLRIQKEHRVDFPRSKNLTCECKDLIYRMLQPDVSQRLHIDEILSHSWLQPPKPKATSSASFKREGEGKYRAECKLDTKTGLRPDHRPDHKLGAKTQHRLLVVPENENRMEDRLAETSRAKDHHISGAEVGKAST

[15] = biological target: T4, Testis-specific serine/threonine-protein kinase 2 (Homo sapiens); conditions: at 1 µM
[16] = biological target: Casein kinase I isoform alpha (Homo sapiens) (UniProt P48729); conditions: at 0.1 µM
[17] = biological target: Casein kinase I isoform alpha (Homo sapiens) (UniProt P48729); conditions: at 1 µM
[18] = biological target: Casein kinase I isoform gamma-1 (Homo sapiens) (UniProt Q9HCP0); conditions: at 0.1 µM
[19] = biological target: Casein kinase I isoform gamma-1 (Homo sapiens) (UniProt Q9HCP0); conditions: at 1 µM
[20] = biological target: Casein kinase I isoform gamma-2 (Homo sapiens) (UniProt P78368); conditions: at 0.1 µM;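 note: values are mean inhibition figures reported as part of the GSK PKIS dataset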
Chain of Casein kinase I isoform gamma-2 (Homo sapiens) (P78368 whole entry, looked up, canonical isoform): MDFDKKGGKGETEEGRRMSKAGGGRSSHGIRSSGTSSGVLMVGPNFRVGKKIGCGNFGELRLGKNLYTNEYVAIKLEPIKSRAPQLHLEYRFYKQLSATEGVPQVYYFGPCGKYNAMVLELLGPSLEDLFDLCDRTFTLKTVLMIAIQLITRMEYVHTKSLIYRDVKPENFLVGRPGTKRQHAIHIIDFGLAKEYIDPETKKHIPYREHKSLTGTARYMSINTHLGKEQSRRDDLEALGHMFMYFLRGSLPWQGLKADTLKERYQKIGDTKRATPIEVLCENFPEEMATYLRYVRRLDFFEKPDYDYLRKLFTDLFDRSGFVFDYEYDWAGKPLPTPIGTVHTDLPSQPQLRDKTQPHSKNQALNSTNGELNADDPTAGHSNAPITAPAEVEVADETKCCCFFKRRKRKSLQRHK

Chain of Casein kinase I isoform gamma-1 (Homo sapiens) (Q9HCP0 whole entry, looked up, canonical isoform): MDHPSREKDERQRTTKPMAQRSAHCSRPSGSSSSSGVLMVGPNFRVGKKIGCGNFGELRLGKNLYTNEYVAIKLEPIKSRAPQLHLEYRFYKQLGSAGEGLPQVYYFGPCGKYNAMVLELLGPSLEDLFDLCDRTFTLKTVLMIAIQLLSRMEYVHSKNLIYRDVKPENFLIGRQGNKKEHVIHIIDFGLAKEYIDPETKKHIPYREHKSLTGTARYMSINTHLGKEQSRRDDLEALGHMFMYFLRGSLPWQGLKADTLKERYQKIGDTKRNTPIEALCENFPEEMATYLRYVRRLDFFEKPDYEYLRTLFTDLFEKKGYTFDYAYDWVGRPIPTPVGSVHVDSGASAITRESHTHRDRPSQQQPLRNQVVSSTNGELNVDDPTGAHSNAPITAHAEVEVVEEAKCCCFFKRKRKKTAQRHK
Chain of Serine/threonine-protein kinase SIK1 (Homo sapiens) (P57059 whole entry): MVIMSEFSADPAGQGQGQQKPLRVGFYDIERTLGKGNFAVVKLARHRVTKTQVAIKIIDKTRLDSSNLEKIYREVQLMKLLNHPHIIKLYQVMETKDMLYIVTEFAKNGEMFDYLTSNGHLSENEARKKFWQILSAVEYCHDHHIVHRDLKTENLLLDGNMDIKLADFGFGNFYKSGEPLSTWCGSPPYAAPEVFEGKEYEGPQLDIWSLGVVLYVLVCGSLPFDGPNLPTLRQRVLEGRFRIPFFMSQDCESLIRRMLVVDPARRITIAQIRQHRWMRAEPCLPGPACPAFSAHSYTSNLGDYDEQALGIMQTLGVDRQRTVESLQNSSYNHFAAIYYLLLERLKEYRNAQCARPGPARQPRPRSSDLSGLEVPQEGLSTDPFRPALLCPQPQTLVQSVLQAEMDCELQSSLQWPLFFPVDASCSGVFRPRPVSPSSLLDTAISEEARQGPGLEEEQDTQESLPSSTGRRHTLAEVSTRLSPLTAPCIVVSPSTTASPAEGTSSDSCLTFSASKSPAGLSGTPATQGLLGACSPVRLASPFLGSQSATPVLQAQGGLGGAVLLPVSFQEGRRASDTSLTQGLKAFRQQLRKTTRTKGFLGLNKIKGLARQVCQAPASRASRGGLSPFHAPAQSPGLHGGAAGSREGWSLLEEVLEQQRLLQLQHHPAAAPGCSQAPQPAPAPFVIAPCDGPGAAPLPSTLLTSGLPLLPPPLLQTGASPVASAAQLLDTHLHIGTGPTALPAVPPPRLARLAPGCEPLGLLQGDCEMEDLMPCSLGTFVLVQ
Chain of Casein kinase I isoform alpha (Homo sapiens) (P48729 2-337 limits assumed): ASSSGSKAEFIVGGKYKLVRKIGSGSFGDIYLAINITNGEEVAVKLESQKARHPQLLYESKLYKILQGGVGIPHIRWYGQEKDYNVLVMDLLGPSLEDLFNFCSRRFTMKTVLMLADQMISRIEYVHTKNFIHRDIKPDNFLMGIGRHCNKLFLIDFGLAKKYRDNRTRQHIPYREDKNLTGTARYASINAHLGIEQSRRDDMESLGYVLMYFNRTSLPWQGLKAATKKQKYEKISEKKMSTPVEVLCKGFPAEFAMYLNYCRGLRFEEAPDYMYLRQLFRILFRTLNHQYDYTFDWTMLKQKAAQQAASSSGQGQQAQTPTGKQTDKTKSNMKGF
Chain of Serine/threonine-protein kinase SIK2 (Homo sapiens) (Q9H0K1 whole entry, looked up): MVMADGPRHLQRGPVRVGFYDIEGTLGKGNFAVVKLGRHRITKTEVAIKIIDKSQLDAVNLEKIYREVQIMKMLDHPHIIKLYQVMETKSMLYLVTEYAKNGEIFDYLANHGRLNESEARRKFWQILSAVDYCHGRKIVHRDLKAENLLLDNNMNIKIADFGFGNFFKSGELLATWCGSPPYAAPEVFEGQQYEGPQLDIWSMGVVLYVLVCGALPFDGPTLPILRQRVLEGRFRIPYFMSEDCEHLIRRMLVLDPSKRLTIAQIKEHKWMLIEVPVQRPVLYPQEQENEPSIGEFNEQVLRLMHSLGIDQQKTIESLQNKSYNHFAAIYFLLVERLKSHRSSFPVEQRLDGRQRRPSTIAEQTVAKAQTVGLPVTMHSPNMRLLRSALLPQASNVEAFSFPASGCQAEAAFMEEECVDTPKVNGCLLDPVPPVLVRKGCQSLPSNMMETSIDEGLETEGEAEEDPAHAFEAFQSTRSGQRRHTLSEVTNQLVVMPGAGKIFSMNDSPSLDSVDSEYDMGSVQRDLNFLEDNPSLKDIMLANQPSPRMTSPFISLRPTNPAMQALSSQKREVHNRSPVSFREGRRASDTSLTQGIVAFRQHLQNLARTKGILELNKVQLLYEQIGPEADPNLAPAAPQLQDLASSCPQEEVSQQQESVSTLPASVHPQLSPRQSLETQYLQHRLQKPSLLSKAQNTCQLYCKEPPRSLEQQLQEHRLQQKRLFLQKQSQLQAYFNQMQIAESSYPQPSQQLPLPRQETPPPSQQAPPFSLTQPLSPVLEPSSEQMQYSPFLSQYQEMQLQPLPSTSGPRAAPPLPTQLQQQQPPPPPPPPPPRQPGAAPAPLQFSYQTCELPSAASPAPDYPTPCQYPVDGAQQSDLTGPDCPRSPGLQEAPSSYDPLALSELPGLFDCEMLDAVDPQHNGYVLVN
Chain of Serine/threonine-protein kinase pim-2 (Homo sapiens) (Q9P1W9 whole entry, looked up): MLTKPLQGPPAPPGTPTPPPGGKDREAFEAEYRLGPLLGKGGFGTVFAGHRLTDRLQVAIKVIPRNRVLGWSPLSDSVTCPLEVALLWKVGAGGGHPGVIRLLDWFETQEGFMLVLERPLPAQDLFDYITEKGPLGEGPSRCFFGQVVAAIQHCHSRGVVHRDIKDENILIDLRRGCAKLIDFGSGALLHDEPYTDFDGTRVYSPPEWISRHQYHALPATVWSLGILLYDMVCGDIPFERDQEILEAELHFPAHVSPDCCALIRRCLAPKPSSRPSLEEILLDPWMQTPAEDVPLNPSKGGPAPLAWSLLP

Compound: CN(C)CCNC(=O)Nc1ccc(N(C)c2ccnc(Nc3ccc(CS(C)(=O)=O)cc3)n2)cc1
- inhibition [1]: 2.68%
- inhibition [2]: -0.48%
- inhibition [3]: -1.2%
- inhibition [4]: 1.02%
- inhibition [5]: 0.33%
- inhibition [6]: 5.41%
- inhibition [7]: 31.9%
- inhibition [8]: 8.68%
- inhibition [9]: 13.6%
- inhibition [10]: 2.12%
- inhibition [11]: 5.74%
- inhibition [12]: 2.28%
- inhibition [13]: 5.73%
- inhibition [14]: 0.57%
- inhibition [15]: -1.45%
- inhibition [16]: 2.02%
- inhibition [17]: 5.94%
- inhibition [18]: 3.74%
- inhibition [19]: 4.96%
- inhibition [20]: 4.73%

Compound: CN1CCN(Cc2ccc(-c3cc4ncnc(Nc5ccc(OCc6cccc(F)c6)c(Cl)c5)c4s3)o2)CC1
- inhibition [1]: 0.42% and 1.37%
- inhibition [2]: -0.99% and -1.6%
- inhibition [3]: 0.95% and 2.39%
- inhibition [4]: 0.79% and 1.52%
- inhibition [5]: 0.84% and 3.86%
- inhibition [6]: 4.03% and 8.14%
- inhibition [7]: 12.8% and 15.9%
- inhibition [8]: 2.15% and 4.89%
- inhibition [9]: 1.94% and 9.4%
- inhibition [10]: 1.51% and 5%
- inhibition [11]: 2.76% and 4.14%
- inhibition [12]: 2.79% and 6.19%
- inhibition [13]: 3.62% and 7.65%
- inhibition [14]: 0.34% and 4.58%
- inhibition [15]: 0.35% and 5.87%
- inhibition [16]: 3.03% and 3.11%
- inhibition [17]: 4.88% and 3.62%
- inhibition [18]: 2.79% and 5.01%
- inhibition [19]: 4.51% and 5.57%
- inhibition [20]: 2.31% and 3.69%

Compound: COc1ccc(-c2nn3ncccc3c2-c2ccnc(Nc3ccc(F)c(F)c3)n2)cc1
- inhibition [1]: 4.2%
- inhibition [2]: 4.52%
- inhibition [3]: 6.05%
- inhibition [4]: 1.6%
- inhibition [5]: 4.42%
- inhibition [6]: 1.5%
- inhibition [7]: 8.64%
- inhibition [8]: 8.32%
- inhibition [9]: 7.08%
- inhibition [10]: -2.71%
- inhibition [11]: 5.55%
- inhibition [12]: 4.21%
- inhibition [13]: 5.79%
- inhibition [14]: 2.03%
- inhibition [15]: 5.03%
- inhibition [16]: 4.64%
- inhibition [17]: 6.66%
- inhibition [18]: 4.01%
- inhibition [19]: 4.36%
- inhibition [20]: 3.31%

Compound: CC(C)c1ccc(-c2cc(-c3c[nH]nc3-c3ccccn3)ccn2)cc1
- inhibition [1]: -0.1%
- inhibition [2]: 0.23%
- inhibition [3]: -0.66%
- inhibition [4]: 0.04%
- inhibition [5]: -0.19%
- inhibition [6]: 0.32%
- inhibition [7]: 0.87%
- inhibition [8]: -2.6%
- inhibition [9]: -1.02%
- inhibition [10]: 0.97%
- inhibition [11]: -0.11%
- inhibition [12]: 0.45%
- inhibition [13]: 0.81%
- inhibition [14]: -0.82%
- inhibition [15]: -1.06%
- inhibition [16]: 3.57%
- inhibition [17]: 9.88%
- inhibition [18]: 0.64%
- inhibition [19]: 2.41%
- inhibition [20]: 0.19%

Compound: CCS(=O)(=O)c1ccc(OC)c(Nc2ncc(-c3cccc(F)c3)o2)c1
- inhibition [1]: 0.08%
- inhibition [2]: 0.31%
- inhibition [3]: 3.65%
- inhibition [4]: 2.11%
- inhibition [5]: 2.01%
- inhibition [6]: 7.36%
- inhibition [7]: 29.4%
- inhibition [8]: 8.6%
- inhibition [9]: 36.7%
- inhibition [10]: 5.98%
- inhibition [11]: 11.5%
- inhibition [12]: 6.42%
- inhibition [13]: 5.86%
- inhibition [14]: 3.41%
- inhibition [15]: 3.46%
- inhibition [16]: 5.47%
- inhibition [17]: 7.11%
- inhibition [18]: 4.64%
- inhibition [19]: 5.04%
- inhibition [20]: 3.91%

Compound: CCS(=O)(=O)c1ccc(OC)c(Nc2ncc(-c3cccc(C(C)=O)c3)o2)c1
- inhibition [1]: -0.01%
- inhibition [2]: 0.38%
- inhibition [3]: 4.79%
- inhibition [4]: 1.84%
- inhibition [5]: 2%
- inhibition [6]: 6.02%
- inhibition [7]: 15.1%
- inhibition [8]: 3.14%
- inhibition [9]: 14%
- inhibition [10]: 0.54%
- inhibition [11]: 5.54%
- inhibition [12]: 2.02%
- inhibition [13]: 5.38%
- inhibition [14]: 3.72%
- inhibition [15]: 1.57%
- inhibition [16]: 0.47%
- inhibition [17]: 2.36%
- inhibition [18]: 2.26%
- inhibition [19]: 2.79%
- inhibition [20]: 2.75%

Compound: N#Cc1ccc2c(-c3ccnc(NC4CC4)n3)c(-c3ccc(F)cc3)nn2c1
- inhibition [1]: 0.72%
- inhibition [2]: -0.27%
- inhibition [3]: -0.29%
- inhibition [4]: 0.61%
- inhibition [5]: -0.5%
- inhibition [6]: 4.86%
- inhibition [7]: 23.5%
- inhibition [8]: 24.1%
- inhibition [9]: 68.9%
- inhibition [10]: 1.15%
- inhibition [11]: 0.07%
- inhibition [12]: 1.44%
- inhibition [13]: -1.14%
- inhibition [14]: 1.07%
- inhibition [15]: -0.63%
- inhibition [16]: 3.72%
- inhibition [17]: 30.1%
- inhibition [18]: 1.85%
- inhibition [19]: 4.03%
- inhibition [20]: 2%
